What all share (test): PBM binding z-score (relative to random genomic background probes); higher = stronger binding; sequences stand for … in GC…GCGATTGACAGCGTAGAATGAAGG
The subject of experiment [1] is FXR:RXRa (NR concentration 270 nM, RXRa partner concentration 90 nM). Put shortly: (§1)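 Antibodies against each partner of ligand-free nuclear receptor dimers (one per run) detected binding on custom Agilent 4×180K protein-binding microarrays after 1 h incubation. The double-stranded probes had 34-nt variable regions carrying direct-repeat seeds, single-nucleotide variants, half-site ablations and random human genomic background sequences. Binding z-scores, from regression-normalized fluorescence, use the random background probes as reference.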

In experiment [2] the test system is LXRa:RXRa (NR concentration 270 nM, RXRa partner concentration 90 nM). Put shortly:
as §1

The test system of experiment [3] is LXRa homodimer (NR concentration 270 nM). In short, it runs like this: as §1
In experiment [4] the test system is LXRb:RXRa (NR concentration 270 nM, RXRa partner concentration 90 nM). Put shortly: as §1
Experiment [5] has as its system LXRb homodimer (NR concentration 270 nM). Put shortly:
as §1

The subject of experiment [6] is PPARa:RXRa (NR concentration 270 nM, RXRa partner concentration 90 nM). In short, it runs like this: as §1
Experiment [7] deals with PPARg:RXRa (NR concentration 180 nM, RXRa partner concentration 90 nM). In short, it runs like this:
as §1

Experiment [8] relates to PPARg:RXRa 270nM:90nM, anti-RXR (NR concentration 270 nM, RXRa partner concentration 90 nM). Put shortly:
as §1

Experiment [9] concerns PPARg:RXRa 30nM:10nM, anti-RXR (NR concentration 30 nM, RXRa partner concentration 10 nM). Put shortly:
as §1

The test system of experiment [10] is PPARg:RXRa 90nM:30nM, anti-RXR (NR concentration 90 nM, RXRa partner concentration 30 nM). In short, it runs like this: as §1
In experiment [11] the test system is PPARg:RXRa DBDmut IVT, anti-RXR (DBD mutation: RXRa K156A/R161A, NR concentration 270 nM, RXRa partner concentration 90 nM). Put shortly:
as §1

For experiment [12], the system named is PPARg:RXRa IVT, anti-PPARg (NR concentration 270 nM, RXRa partner concentration 90 nM). Put shortly: as §1
Experiment [13] deals with PPARg DBDmut:RXRa IVT, anti-PPARg (DBD mutation: PPARg1 K132A/R137A, NR concentration 270 nM, RXRa partner concentration 90 nM). In short, it runs like this: as §1
For experiment [14], the system named is PPARg DBDmut IVT, anti-PPARg (DBD mutation: PPARg1 K132A/R137A, NR concentration 270 nM). In short, it runs like this: as §1
Experiment [15] deals with PPARg homodimer (NR concentration 180 nM). In short, it runs like this:
as §1

Experiment [16] concerns PXR:RXRa (NR concentration 270 nM, RXRa partner concentration 90 nM). In short, it runs like this:
as §1

The subject of experiment [17] is PXR homodimer (NR concentration 270 nM). In short, it runs like this:
as §1

The test system of experiment [18] is RARa:RXR (NR concentration 270 nM, RXRa partner concentration 90 nM). In short, it runs like this: as §1
Experiment [19] has as its system RARa homodimer (NR concentration 270 nM). In short, it runs like this: as §1
The test system of experiment [20] is RARb:RXRa (NR concentration 270 nM, RXRa partner concentration 90 nM). Put shortly: as §1

Consider CTACCAAGGTGAACAAGGTGGTTGATTACTATTC, for which the PBM binding z-score in experiment [1] was 0.298; in [2] it was 0.0424; in experiment [3] it was -0.231; in experiment [4], 0.391; in experiment [5] it was -0.589; in [6], 1.21. Moreover, the PBM binding z-score was 0.492 in experiment [7]; 0.416 in [8]; -0.231 in [9]; 0.026 in experiment [10]; 2.63 in experiment [11]; 2.27 in experiment [12]. Moreover, the PBM binding z-score in experiment [13] was 0.24; in experiment [14], -0.57; in experiment [15] it was 0.187; in experiment [16], 0.111; in experiment [17], 0.0854; in experiment [18], 0.44. Moreover, the PBM binding z-score in [19] was 0.0119; in [20] it was 1.43.

As to ACAACGAGGGCAATGAGTTGATAGCACGGGTGGC, the PBM binding z-score in [1] was 0.234; in [2] it was 0.0424; in [3], -0.326; in [4], -0.109; in [5] it was -0.343; in experiment [6], 0.835. Moreover, the PBM binding z-score in experiment [7] is 1.33; in experiment [8], 0.403; in experiment [9], -0.00945; in [10], 0.211; in experiment [11], 2.73; in experiment [12] it was 2.02. Besides, the PBM binding z-score in experiment [13] is 0.439; in experiment [14] it was 0.354; in experiment [15] it was 0.382; in experiment [16], 1.76; in experiment [17], 4.64; in experiment [18], 0.401. Further, the figures for the PBM binding z-score in experiment [19] and in [20] were -0.285 and 2.15, respectively.

On to CCTAGCAGGCCAATCTGGGTCACTCACGGCTTGA, for which the PBM binding z-score in [1] is 0.571; in experiment [2], 1.17; in [3], -0.195; in experiment [4], 0.493; in experiment [5] it was -0.78; in [6], 2.81. The PBM binding z-score in experiment [7] was 1.85; in experiment [8] it was 1.92; in experiment [9], -0.256; in experiment [10] it was 1.18; in experiment [11], 4.16; in experiment [12] it was 4.93. Besides, the PBM binding z-score was -0.714 in [13]; -0.428 in experiment [14]; 0.645 in experiment [15]; 0.777 in [16]; -0.161 in experiment [17]; 1.18 in experiment [18]. Besides, the PBM binding z-score was -0.509 in experiment [19] and 1.56 in experiment [20].

For AGAACGAGGGCAATGAGTTGCTAGCACGGGTGGC, the PBM binding z-score is 0.0307 in experiment [1]; -0.027 in experiment [2]; -0.614 in experiment [3]; -0.476 in experiment [4]; -0.767 in experiment [5]; 1.23 in experiment [6]. In addition, the PBM binding z-score is 1.05 in experiment [7]; 0.875 in experiment [8]; -0.288 in experiment [9]; 0.214 in experiment [10]; 3.04 in [11]; 2.38 in experiment [12]. Moreover, the PBM binding z-score in experiment [13] was 0.736; in experiment [14] it was -0.0393; in [15], -0.0603; in experiment [16] it was 0.451; in [17] it was 0.523; in [18], 0.256. The PBM binding z-score in experiment [19] is -0.567; in [20], 1.98.

Regarding CTCGAAAGGTCGGCTGAGGTGAGTATACGGATAA, the PBM binding z-score is 3.7 in experiment [1]; 2.47 in experiment [2]; -0.364 in experiment [3]; 1.86 in experiment [4]; -0.336 in [5]; 3.62 in [6]. The PBM binding z-score in experiment [7] is 0.965; in experiment [8] it was 2.18; in experiment [9], 0.306; in [10] it was 1.12; in [11], -0.0166; in [12], 1. The PBM binding z-score was -0.0144 in experiment [13]; -0.891 in [14]; 1.16 in experiment [15]; 4.09 in [16]; -0.42 in experiment [17]; 3.02 in experiment [18]. Also, the results for the PBM binding z-score in [19] and in [20] were -0.275 and 3.56, respectively.

With GCTAGTTGGTCAGGAAAAGGTCACACACCGGTCG, the PBM binding z-score in experiment [1] stood at 3.35; in [2], 3.85; in experiment [3], 3.43; in experiment [4] it was 3.75; in experiment [5] it was 0.375; in experiment [6], 4.05. In addition, the PBM binding z-score in experiment [7] is 2.57; in [8], 3.82; in [9], 1.41; in experiment [10] it was 3.07; in [11], 0.896; in experiment [12], 2.59. The PBM binding z-score in experiment [13] is -0.101; in [14], 0.0698; in [15], 5.18; in experiment [16], 4.97; in experiment [17], 1.13; in experiment [18] it was 5.97. Further, the PBM binding z-score was determined as 3.68 in [19] and 4.17 in experiment [20].

These data come from the supplement of paper PMC6555819.
